Test results from the supplement of paper PMC11417369.
In all, about 25,000 sequences were measured (“ln(normalized median fluorescence intensity)”: median about 9.7, highest 2% from about 11 on). This excerpt belongs to a sample that is enriched for the highest values.

Tested on: PfAP2-HC AP2 domain (GST-tagged)
Assay: gcPBM binding intensity (ln(normalized median fluorescence intensity)); higher = stronger DNA binding
Outline: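 Plasmodium falciparum DNA-binding domains carrying a GST tag were expressed in E. coli and applied for 1 h, at about 25 μg on average, to an Agilent 4 × 180k array. The array held primer-extended double-stranded 36-bp intergenic genomic probes together with negative controls, and binding took place in 1× PBS with 1% milk, 0.2 mg/ml BSA, 0.5% salmon testes DNA and 0.03% Triton X-100. An Alexa488 anti-GST antibody detected bound protein, and the array was scanned at 488 nm. Binding intensity is taken as the highest Masliner-normalised natural-log median intensity across replicate spots of either probe orientation.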

Sequence	gcPBM binding intensity (ln)
TTTTTTTTTTTTTTTGCACACACATTGAATTATTAT [CACACA_site198]	9.96
AAAAAAAACAGACACACACACAAATATATAAAAATA [CACACA_site1172]	10.6
AAATATTTATACCACACACACATACCTCTATTTGTA [CACACA_site6957]	10.7
TTTGGTTATATTTAAAAAAGACTAATGAAAATTAAA [XGTACX_negctrl_site526]	9.35
GGATGTATTTATATGTGTATGTGTTTGGAAATATGT [XGTACX_negctrl_site99]	9.85
AATAATAAATCAAACTGTACATATATTTTCAATCTA [XGTACX_site3344]	9.61
CACAGACACCCATACACACACATACCCATATATATA [CACACA_site5023]	10.3
ACCTAAAAGGTATAATATATAAATAAAAAAAAAAAT [CACACA_negctrl_site134]	9.72
TATACGCAGAAACACACACACATACACCCACATACA [CACACA_site1723]	10.6
TGGTATCAAAAGAATACACACACACCGACATATATA [CACACA_site9265]	11.1
GGAAAAACCATTCGCACACACACATAATATATAATA [CACACA_site1424]	10.2
CATTATTTATTTTAATGTACTTATTTTTAAATTGGT [XGTACX_site8038]	9.54
TGAATAATAAAAAATACACACACATATATATATATT [CACACA_site9146]	10.1
CACAGACACGGACACACACACACACCGATATATATA [CACACA_site4353]	11.2
TAAAAAAAAAAAAATACACACACACCGATATATATA [CACACA_site8498]	10.7
TACATAAATTAAAACACACACACACTAATAAAAAAA [CACACA_site8712]	11.3
AAAAAAAAATTAAAAACACACATATATATATATATA [CACACA_site1580]	9.73
CACAGACACGGACACACACACACACCCATATATATA [CACACA_site4354]	11.3
TAATTTTTGAAACACACACACATATATATATATATA [CACACA_site94]	10.5
GATGATACGATTATCACACATTTATACTTTCTACAT [CACACA_site5669]	9.85
ATCACATAAAATATGAATATATATTTTATATATATA [CACACA_negctrl_site340]	9.53
TACAAACAAACACATAGCAATATATGTTATCAAAAA [XGTACX_negctrl_site1]	9.81
AAAGGTAAATGTAAATAAATAAATAATAAATATATA [GTGCAC_negctrl_site681]	9.77
ATATATACCTAAGACACACACATATAGATTTATATA [CACACA_site6498]	10.4
TCATTTCACAGACACACACACACAAGATATTTCCTT [CACACA_site7774]	11.1
